FLuc inh: inhibitors of firefly (Photinus pyralis) luciferase | Potency, µM (doses to about 115 µM), usual class: inhibitors | 76,000 tested, 2.5% active | P08659 | purified P. pyralis luciferase, luminescence, biochemical | AID 1347043; note: nearly all actives have a fitted effect of over 65% in size
Target sequence (P08659 whole entry, looked up): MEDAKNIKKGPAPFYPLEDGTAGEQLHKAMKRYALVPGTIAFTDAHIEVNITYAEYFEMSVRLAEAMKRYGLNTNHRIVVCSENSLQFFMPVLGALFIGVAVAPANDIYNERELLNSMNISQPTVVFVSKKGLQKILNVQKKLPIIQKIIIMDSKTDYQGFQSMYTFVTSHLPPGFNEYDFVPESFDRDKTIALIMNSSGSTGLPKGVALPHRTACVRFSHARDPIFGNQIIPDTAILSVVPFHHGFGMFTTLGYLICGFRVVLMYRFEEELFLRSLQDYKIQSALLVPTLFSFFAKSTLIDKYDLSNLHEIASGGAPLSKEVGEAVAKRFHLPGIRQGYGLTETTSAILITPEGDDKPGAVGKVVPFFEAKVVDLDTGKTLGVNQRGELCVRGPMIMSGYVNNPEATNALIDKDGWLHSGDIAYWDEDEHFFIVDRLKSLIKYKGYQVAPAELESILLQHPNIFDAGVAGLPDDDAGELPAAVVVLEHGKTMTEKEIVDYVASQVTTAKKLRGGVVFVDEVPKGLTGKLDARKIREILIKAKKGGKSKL
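FLuc 10nM, D-luciferin 10uM, ATP 10uM, Mg acetate 10mM, Tris acetate pH 7.5, Tween/BSA; cpd qHTS; enzyme added last; CCD luminescence.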
HEK293 tox: cytotoxic compounds in HEK 293 cells; HEK 293 viability, ATP luminescence (CellTiter-Glo), 48-72 h; Potency, µM (titrated, usually from 115 µM), most hits filed as inhibitors; 94,000 tested, 6.6% active; AID 1345083; note: nearly all actives have a fitted effect of over 60% in size
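HEK 293 cells at 250 cells/well were exposed to compounds by pintool transfer for 48 or 72 hr at 37 degree Celsius, 5% CO2. Viability was read as ATP-coupled luminescence with CellTiter-Glo after 10 min at room temperature.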
NPR1 antag: antagonists of human natriuretic peptide receptor Npr1. P16066. HEK293 hNpr1 GloSensor cGMP, ANP-stimulated luminescence. Potency, µM (titrated, usually from 46.3 µM), actives largely listed as inhibitors. 76,000 tested, 1.6% active. AID 1347048; calls by dose curve; note: nearly all actives have a fitted effect of over 60% in size
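Compound pre-incubated 30 min at room temperature on GloSensor-loaded HEK293 cells stably carrying hNpr1 and the pGS-40F cGMP biosensor. Stimulation uses hNppA at 0.1 nM final; luminescence is taken at baseline and 20 min post-agonist.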
SNCA expr inhib: reduces expression of the alpha-synuclein gene; Potency, µM (series often up to 57.2 µM), most hits filed as inhibitors; 140,000 tested, 0.17% active; HEK-293 SNCA-luciferase knock-in, luminescence, 24 h; AID 1671194; note: nearly all actives have a fitted effect of over 45% in size
HEK293 viab: cell viability loss counter-screen; 150,000 tested, 0.12% active; Potency, µM (doses to about 57.1 µM), most hits filed as cytotoxic; HEK-293-SNCA-luc viability, GF-AFC fluorescence, 24 h; note: nearly all actives have a fitted effect of over 30% in size
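HEK-293-SNCA-luc cells (1500/well) plated 24 h, then exposed 24 h to a dilution series; GF-AFC added 30 min at 37C, fluorescence 405/540 nm; normalised to medium-only and DMSO wells, Hill fit.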
NIH3T3 tox: NIH 3T3 cell cytotoxicity; NIH 3T3 viability, CellTiter-Glo ATP luminescence, 48-72 h; Potency, µM (top dose mostly 96.7 µM), actives largely listed as inhibitors; 94,000 tested, 4.3% active; note: nearly all actives have a fitted effect of over 55% in size
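NIH 3T3 cells at 400 cells/well received 23 nL of compound by pintool and were incubated 48 or 72 h at 37 °C. Viability was read as ATP-coupled CellTiter-Glo luminescence.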
Large screens that a line does not name were inactive; ! = not confirmed by another sample. This is a sample that favours compounds with a hit; in the whole collection about 7.4% have one here. Unless noted, calls come from the whole dose curve; as a rule, active = well fitted curve in the direction sought with a large enough effect; inconclusive = small, poorly fitted or top-dose-only effect, or another doubt; inactive = no such curve, though single readings can be large; an effect the other way counts as inactive or inconclusive.

O=C(NC1CCCc2c1[nH]c1ccc(Cl)cc21)c1ccco1 (stereo not given)	SNCA expr inhib inconclusive, NIH3T3 tox inconclusive
O=C1NC(=NC2CCCC2)C2(CCCN(Cc3cccnc3)C2)N1c1cccnc1 (stereo not given)	NIH3T3 tox inconclusive (no result: FLuc inh, NPR1 antag)
O=C(C1CCCN1[S+](=O)([O-])c1ccccc1)N1CCC(N2CCCC2=O)CC1 (stereo not given)	SNCA expr inhib inconclusive (no result: FLuc inh, NPR1 antag)
COc1ccc(Nc2ccnc(N3CCCC(C(=O)N4CCCC(C)C4)C3)n2)cc1 (stereo not given)	HEK293 tox inconclusive, NIH3T3 tox 44.7µM (no result: FLuc inh, NPR1 antag)
O=C(NC(C(=O)N1CCCCC1)C1CCN(C(=O)c2ccccc2F)CC1)c1ccccc1 (stereo not given)	none
CCOc1ccc(NC(=O)c2cc(CN3CCCC3)on2)cc1	none (no result: FLuc inh, HEK293 tox, NPR1 antag, NIH3T3 tox)
Cc1cn2nc(C(=O)NCCCc3ccccc3)cc2c(=O)[nH]1	FLuc inh 14µM
CN1CC2(CCN(C(=O)CC3CCCC3)CC2)CC1C(=O)N1CCOCC1 (stereo not given)	none (no result: FLuc inh, NPR1 antag)
CCN1c2cc(C(=O)Nc3cccc(OC)c3)ccc2C(=O)N2CCCCCC21 (stereo not given)	HEK293 tox 32µM, NIH3T3 tox inconclusive
COc1cccc(NC(=O)c2ccnc(-c3nnc4ccc(Nc5ccccc5)nn34)c2)c1	HEK293 tox 40µM, HEK293 viab inconclusive, NIH3T3 tox 35µM
O=C(NCc1cccnc1)c1ccc(N2CC3CC(C2)[C@H]2CCCC(=O)N2C3)nc1 (stereo not given in full)	NIH3T3 tox 5µM
O=C(NCc1ccccc1F)c1nc2cccnc2n(Cc2ccccc2)c1=O	HEK293 tox 79.4µM, NIH3T3 tox inconclusive (no result: FLuc inh, NPR1 antag)
Cc1ccc(CN2C[C@H]3CN(Cc4ccc(OC(F)(F)F)cc4)CCN3C2=O)cc1	HEK293 tox 70.8µM, NPR1 antag inconclusive, NIH3T3 tox 50.1µM
Cc1nn2c(c1-c1ccccc1OCc1ccccc1)N(C(=O)C1CCOCC1)CCC2	HEK293 tox inconclusive, SNCA expr inhib inconclusive, NIH3T3 tox inconclusive
O=C(NCCC1=CCCCC1)c1ccc(Cn2ccn3nc4c(c3c2=O)CCCC4)cc1	HEK293 tox 39.8µM, NIH3T3 tox inconclusive
COc1ccc(C(=O)N2CCC(c3noc(COc4ccc(C)cc4)n3)CC2)cn1	HEK293 tox inconclusive, NIH3T3 tox inconclusive (no result: FLuc inh, NPR1 antag)
Cc1cc(C)c(CNC(=O)c2nc(-c3ccc(CN(C)C)cc3)cc3c2ccn3C(C)C)c(=O)[nH]1	HEK293 tox inconclusive, HEK293 viab inconclusive, NIH3T3 tox 14.1µM
COc1ccccc1CN1CC(CNC(=O)c2ccccc2)C2(C1)CN(c1ccccc1)C2 (stereo not given)	HEK293 tox inconclusive, NIH3T3 tox inconclusive
Cc1cc(C)c(CNC(=O)c2nc(-c3ccccc3C)cc3c2ccn3C(C)C)c(=O)[nH]1	HEK293 tox 22.4µM, NPR1 antag inconclusive, SNCA expr inhib inconclusive, HEK293 viab inconclusive, NIH3T3 tox 28.2µM
O=C(NCCc1ccncc1)c1coc(COc2ccc(F)cc2Cl)n1	HEK293 tox 32µM, SNCA expr inhib inconclusive, NIH3T3 tox inconclusive
O=C(NCCc1ccccc1)c1nc2sccn2c1-c1cccc(C(F)(F)F)c1	HEK293 tox inconclusive, NIH3T3 tox inconclusive (no result: FLuc inh, NPR1 antag)
COCCN1CCNc2cc(-c3cc(Cl)ccc3OC)ncc2C1	FLuc inh inconclusive, HEK293 tox inconclusive, NIH3T3 tox inconclusive
COc1ccc2ccc(OCc3nc(C(=O)N4CCCNC(=O)C4)co3)cc2c1	FLuc inh inconclusive, HEK293 tox inconclusive, NPR1 antag inconclusive, NIH3T3 tox inconclusive
Cc1ncccc1-c1nc2cc(C(=O)N(C)C)ccc2o1	NIH3T3 tox inconclusive (no result: FLuc inh, NPR1 antag)
CC(C)c1nc(-c2ccc(OC3CCN(C(=O)c4ccoc4)C3)cc2)no1 (stereo not given)	HEK293 tox 32µM, NIH3T3 tox inconclusive (no result: FLuc inh, NPR1 antag)
O=[S+]([O-])(c1ccccc1)N1CC2(COCCN(c3nccc(C(F)(F)F)n3)C2)C1	HEK293 tox 89.1µM, NIH3T3 tox inconclusive
Cc1ccc(C(=O)NC2CCCN(CCn3nc4n(c3=O)CCCC4)C2)cc1 (stereo not given)	none (no result: FLuc inh, NPR1 antag, SNCA expr inhib, HEK293 viab)
CCCCn1c(=O)c(C(=O)N2CCC(C#N)CC2)nc2cccnc21	none (no result: FLuc inh, NPR1 antag)
Cc1noc(C)c1-c1cc(-c2ccc(N3CCOCC3)nc2)cn2cncc12	FLuc inh inconclusive, HEK293 tox inconclusive, NIH3T3 tox inconclusive

Screening data from PubChem.
